These results are taken from publication PMC11006913.

Numbering of substitutions follows the chain as printed.

Common to all, as to test: PBM; 200 nM protein, PBS
What all share (settings): dsDNA, one strand shown

The target in test [1] is NKX2-5 (Homo sapiens, UniProt P52952 125-210, R139K).
Test [2] deals with T1, NKX2-4 (Homo sapiens, UniProt Q9H2Z4 175-261, P217L).
T1 sequence: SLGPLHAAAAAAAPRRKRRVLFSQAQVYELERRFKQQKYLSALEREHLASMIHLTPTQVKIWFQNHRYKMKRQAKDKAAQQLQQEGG

Test [3] addresses T2, NKX2-4 (Homo sapiens, UniProt Q9H2Z4 175-261, T231S).
T2 sequence: T1 sequence with L43P, T57S

The target of test [4] is T3, NKX2-4 (Homo sapiens, UniProt Q9H2Z4 175-261).
T3 sequence: T1 sequence with L43P

The target of test [5] is T4, NKX2-6 (Homo sapiens, UniProt A6NCS4 118-204, R150C).
T4 sequence: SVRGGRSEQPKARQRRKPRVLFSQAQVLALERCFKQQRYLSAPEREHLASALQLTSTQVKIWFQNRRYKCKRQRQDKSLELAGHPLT

For test [6], the target named is T5, NKX2-6 (Homo sapiens, UniProt A6NCS4 118-204).
T5 sequence: T4 sequence with C33R

For test [7], the target named is T6, NKX2-4 (Homo sapiens, UniProt Q9H2Z4 175-261, R246Q).
T6 sequence: T1 sequence with L43P, R72Q

The target in test [8] is T7, NKX2-6 (Homo sapiens, UniProt A6NCS4 118-204, F151L).
T7 sequence: T4 sequence with C33R, F34L

Test [9] has as its target NKX3-2 (Homo sapiens, UniProt P78367 192-278, P234S).
In test [10] the target is NKX2-5 (Homo sapiens, UniProt P52952 125-210).
For test [11], the target named is NKX3-2 (Homo sapiens, UniProt P78367 192-278).
Test [12] concerns the target HOXB4 (Homo sapiens, UniProt P17483 148-234).
Test [13] concerns the target HOXB4 (Homo sapiens, UniProt P17483 148-234, V174I).
Test [14] has as its target T8, VENTX (Homo sapiens, UniProt O95231 78-163, R121Q).
T8 sequence: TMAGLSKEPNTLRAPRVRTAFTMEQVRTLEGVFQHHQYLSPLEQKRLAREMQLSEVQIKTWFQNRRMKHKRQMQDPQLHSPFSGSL

For test [15], the target named is T9, VENTX (Homo sapiens, UniProt O95231 78-163).
T9 sequence: T8 sequence with Q44R

Test [16] has as its target T10, VENTX (Homo sapiens, UniProt O95231 78-163, Y115F).
T10 sequence: T8 sequence with Y38F, Q44R

For test [17], the target named is HOXB6 (Homo sapiens, UniProt P17509 132-218, K202E).
Test [18] has as its target ALX1 (Homo sapiens, UniProt Q15699 118-204, L144V).
In test [19] the target is ALX1 (Homo sapiens, UniProt Q15699 118-204, L144R).
For test [20], the target named is ALX1 (Homo sapiens, UniProt Q15699 118-204).
Chain of ALX1 (Homo sapiens, UniProt Q15699 118-204) (Q15699 118-204): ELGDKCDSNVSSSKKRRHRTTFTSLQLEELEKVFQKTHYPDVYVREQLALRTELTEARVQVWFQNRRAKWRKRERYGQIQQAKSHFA

Chain of NKX2-5 (Homo sapiens, UniProt P52952 125-210, R139K) (P52952 125-210 R139K): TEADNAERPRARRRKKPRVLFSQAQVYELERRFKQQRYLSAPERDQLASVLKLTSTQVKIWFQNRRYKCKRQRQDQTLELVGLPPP
Chain of NKX2-5 (Homo sapiens, UniProt P52952 125-210) (P52952 125-210): as the sequence (P52952 125-210 R139K) above, with K15R counted along it
Chain of NKX3-2 (Homo sapiens, UniProt P78367 192-278, P234S) (P78367 192-278 P234S): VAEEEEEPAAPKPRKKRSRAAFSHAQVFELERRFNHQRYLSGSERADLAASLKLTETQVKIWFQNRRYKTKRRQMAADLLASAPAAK
Chain of NKX3-2 (Homo sapiens, UniProt P78367 192-278) (P78367 192-278): as the sequence (P78367 192-278 P234S) above, with S43P counted along it
Chain of ALX1 (Homo sapiens, UniProt Q15699 118-204, L144R) (Q15699 118-204 L144R): as the sequence (Q15699 118-204) above, with L27R counted along it
Chain of HOXB4 (Homo sapiens, UniProt P17483 148-234) (P17483 148-234): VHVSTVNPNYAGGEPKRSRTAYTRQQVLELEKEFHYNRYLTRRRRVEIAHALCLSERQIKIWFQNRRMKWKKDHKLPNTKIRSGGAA
Chain of HOXB4 (Homo sapiens, UniProt P17483 148-234, V174I) (P17483 148-234 V174I): as the sequence (P17483 148-234) above, with V27I counted along it
Chain of HOXB6 (P17509 132-218 K202E): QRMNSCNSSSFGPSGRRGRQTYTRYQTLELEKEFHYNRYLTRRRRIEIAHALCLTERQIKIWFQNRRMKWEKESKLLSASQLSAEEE
Chain of ALX1 (Homo sapiens, UniProt Q15699 118-204, L144V) (Q15699 118-204 L144V): as the sequence (Q15699 118-204) above, with L27V counted along it

For CACTTATA, the binding signal is 13.1 upbm affinity estimate (log intensity, higher = more binding, comparable within an allelic series) in [1]; 12.6 upbm affinity estimate (log intensity, higher = more binding, comparable within an allelic series) in test [2]; 13 upbm affinity estimate (log intensity, higher = more binding, comparable within an allelic series) in test [3]; 12.5 upbm affinity estimate (log intensity, higher = more binding, comparable within an allelic series) in test [4]; 12.1 upbm affinity estimate (log intensity, higher = more binding, comparable within an allelic series) in [5]; 13.8 upbm affinity estimate (log intensity, higher = more binding, comparable within an allelic series) in test [6]. The binding signal in test [7] was 13.2 upbm affinity estimate (log intensity, higher = more binding, comparable within an allelic series); in [8] it was 11.2 upbm affinity estimate (log intensity, higher = more binding, comparable within an allelic series); in [9] it was 12.7 upbm affinity estimate (log intensity, higher = more binding, comparable within an allelic series); in test [10] it was 12.8 upbm affinity estimate (log intensity, higher = more binding, comparable within an allelic series); in test [11] it was 12.8 upbm affinity estimate (log intensity, higher = more binding, comparable within an allelic series).

Regarding ATAAGTGG, the binding signal in test [1] was 13.2 upbm affinity estimate (log intensity, higher = more binding, comparable within an allelic series); in test [2], 12.8 upbm affinity estimate (log intensity, higher = more binding, comparable within an allelic series); in test [3], 13.2 upbm affinity estimate (log intensity, higher = more binding, comparable within an allelic series); in test [4], 12.7 upbm affinity estimate (log intensity, higher = more binding, comparable within an allelic series); in test [5] it was 12.4 upbm affinity estimate (log intensity, higher = more binding, comparable within an allelic series); in test [6], 13.9 upbm affinity estimate (log intensity, higher = more binding, comparable within an allelic series). The binding signal in test [7] is 13.3 upbm affinity estimate (log intensity, higher = more binding, comparable within an allelic series); in test [8], 11.4 upbm affinity estimate (log intensity, higher = more binding, comparable within an allelic series); in test [9], 13.1 upbm affinity estimate (log intensity, higher = more binding, comparable within an allelic series); in test [10] it was 13.1 upbm affinity estimate (log intensity, higher = more binding, comparable within an allelic series); in test [11] it was 13.1 upbm affinity estimate (log intensity, higher = more binding, comparable within an allelic series).

As for ATTACGTA, the binding signal in test [1] was 10.3 upbm affinity estimate (log intensity, higher = more binding, comparable within an allelic series); in [10], 10.3 upbm affinity estimate (log intensity, higher = more binding, comparable within an allelic series).

With ATCAAGTG, the binding signal in test [1] is 12.8 upbm affinity estimate (log intensity, higher = more binding, comparable within an allelic series); in [12], 10.2 upbm affinity estimate (log intensity, higher = more binding, comparable within an allelic series); in test [2], 12.6 upbm affinity estimate (log intensity, higher = more binding, comparable within an allelic series); in [3] it was 13 upbm affinity estimate (log intensity, higher = more binding, comparable within an allelic series); in test [4] it was 12.4 upbm affinity estimate (log intensity, higher = more binding, comparable within an allelic series); in test [13] it was 10.4 upbm affinity estimate (log intensity, higher = more binding, comparable within an allelic series). Further, the binding signal was 12 upbm affinity estimate (log intensity, higher = more binding, comparable within an allelic series) in test [5]; 13.7 upbm affinity estimate (log intensity, higher = more binding, comparable within an allelic series) in test [6]; 13.1 upbm affinity estimate (log intensity, higher = more binding, comparable within an allelic series) in test [7]; 10.7 upbm affinity estimate (log intensity, higher = more binding, comparable within an allelic series) in [8]; 12.6 upbm affinity estimate (log intensity, higher = more binding, comparable within an allelic series) in test [10].

As to CCAGCGCG, the binding signal was 8.57 upbm affinity estimate (log intensity, higher = more binding, comparable within an allelic series) in test [1] and 8.52 upbm affinity estimate (log intensity, higher = more binding, comparable within an allelic series) in test [10].

In the case of CTAATTGC, the binding signal in test [1] is 10.9 upbm affinity estimate (log intensity, higher = more binding, comparable within an allelic series); in [12], 12.9 upbm affinity estimate (log intensity, higher = more binding, comparable within an allelic series); in test [14] it was 12.3 upbm affinity estimate (log intensity, higher = more binding, comparable within an allelic series); in test [15], 12.7 upbm affinity estimate (log intensity, higher = more binding, comparable within an allelic series); in test [16], 12 upbm affinity estimate (log intensity, higher = more binding, comparable within an allelic series); in test [17], 9.81 upbm affinity estimate (log intensity, higher = more binding, comparable within an allelic series). The binding signal in test [13] was 13.7 upbm affinity estimate (log intensity, higher = more binding, comparable within an allelic series); in test [18] it was 11.5 upbm affinity estimate (log intensity, higher = more binding, comparable within an allelic series); in test [19] it was 11 upbm affinity estimate (log intensity, higher = more binding, comparable within an allelic series); in test [20], 12.2 upbm affinity estimate (log intensity, higher = more binding, comparable within an allelic series); in test [10], 11.1 upbm affinity estimate (log intensity, higher = more binding, comparable within an allelic series).

Consider CGAACGCC, for which the binding signal in test [1] is 8.62 upbm affinity estimate (log intensity, higher = more binding, comparable within an allelic series); in test [18] it was 6.33 upbm affinity estimate (log intensity, higher = more binding, comparable within an allelic series); in test [19], 6.32 upbm affinity estimate (log intensity, higher = more binding, comparable within an allelic series); in test [20], 6.54 upbm affinity estimate (log intensity, higher = more binding, comparable within an allelic series); in test [10], 8.69 upbm affinity estimate (log intensity, higher = more binding, comparable within an allelic series).

For ACCCGGGC, the binding signal in test [1] is 8.96 upbm affinity estimate (log intensity, higher = more binding, comparable within an allelic series); in [10], 8.92 upbm affinity estimate (log intensity, higher = more binding, comparable within an allelic series).

Turning to CCGGAGCC, the binding signal is 8.82 upbm affinity estimate (log intensity, higher = more binding, comparable within an allelic series) in [1]; 9.74 upbm affinity estimate (log intensity, higher = more binding, comparable within an allelic series) in test [2]; 9.52 upbm affinity estimate (log intensity, higher = more binding, comparable within an allelic series) in [3]; 9.71 upbm affinity estimate (log intensity, higher = more binding, comparable within an allelic series) in test [4]; 8.96 upbm affinity estimate (log intensity, higher = more binding, comparable within an allelic series) in test [17]; 9.5 upbm affinity estimate (log intensity, higher = more binding, comparable within an allelic series) in test [7]. Also, the binding signal in test [9] was 10.4 upbm affinity estimate (log intensity, higher = more binding, comparable within an allelic series); in test [10], 8.87 upbm affinity estimate (log intensity, higher = more binding, comparable within an allelic series); in test [11], 10.4 upbm affinity estimate (log intensity, higher = more binding, comparable within an allelic series).
